Screening data from PubChem.
Most compounds without a hit are left out; they make up all but 1.7% or so of the library.
BJeLR lethal: MLPCN primary cell-based screen for lethality selective to Ras in HRASV12 cells; BJeLR (HRASV12) viability, CellTiter-Glo ATP luminescence, 48 h; inhibition, % (concentration not given with the values); 0.17% of 300,000 active; AID 1554, 2009; in the data active = inhibition above about 50%
PfHsp40 rescue: rescue of yeast from PfHsp40 toxicity, primary screen, S. cerevisiae, ATP luminescence. S. cerevisiae expressing PfHsp40, growth rescue. growth rescue, % at 12.5 µM. 0.68% of 340,000 active. AID 504582, 2011; in the data active = growth rescue above about 28%, passing the limit was not always enough;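 also: yeast W303a lacking pdr1 and pdr3 grown in galactose medium; growth measured after three days at 30 °C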
SSB-PriA inh: inhibitors of Klebsiella pneumoniae PriA binding to SSB C-terminal tail, primary screen, biochemical, AlphaScreen; AlphaScreen SSBct-PriA binding, biotinylated peptide; inhibition, % at 33 µM; 0.6% of 430,000 active; in the data active = inhibition mostly above about 37%, no sharp cut-off; inactive = mostly below about 20%;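 also: plate controls were negative control peptide for no effect and reference peptide for full effect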
PrP UTR inh: inhibition of PrP 5' UTR reporter expression | 0.35% of 340,000 active | AID 488862, 2010 | cell-based PrP 5' UTR mRNA reporter, plate reader | inhibition, % (test concentration not listed); in the data active = inhibition above about 52%; also: 0 = median of the neutral control wells
Yp Topo-I inh: Yersinia pestis topoisomerase I inhibitors, primary screen, biochemical, cleavage product accumulation, plate reader, single point; DNA topoisomerase I (Yersinia pestis CO92); Y. pestis Topo-I cleavage product accumulation; activity, % at 10 µM; 0.064% of 360,000 active; in the data active = activity above about 50%, passing the limit was not always enough
PrPC surface inh: inhibitors of human cell surface prion protein PrPC, primary screen, cell-based, TR-FRET; inhibition, % at 13.8 µM; 0.43% of 370,000 active; TR-FRET read-out; Major prion protein (Homo sapiens), P04156; in the data active = inhibition above about 24%; also: 0% = median of the test wells and 100% = reference compound wells
An asterisk follows results filed as active; / = not tested or not shown.

SMILES | BJeLR lethal | PfHsp40 rescue | SSB-PriA inh | PrP UTR inh | Yp Topo-I inh | PrPC surface inh
O=C(Cn1cc(S(=O)(=O)c2ccc(F)cc2)c2ccccc21)NCc1ccccn1 | / | / | -11.0 | / | / | /
Oc1c(Br)cc(-c2ccccc2)cc1Br | / | 579.5* | -14.1 | -20.5 | 1.3 | 9.3
CCN1C(=O)C(C)(C)COc2ccc(NC(=O)CN3C(=O)c4ccccc4C3=O)cc21 | / | / | 26.0 | / | / | /
COc1ccc(Oc2coc3cc(OC(=O)/C=C/c4ccccc4)ccc3c2=O)cc1 | 0.0 | 95.0* | -7.2 | -9.6 | 8.2 | -3.6
CC(=O)n1cc(N(C(=O)CCl)c2ccc([N+](=O)[O-])cc2)c2ccccc21 | 2.1 | 3.7 | 14.2 | -16.5 | -10.6 | -31.6
C=CCn1c(SCC(=O)Nc2ccc(-c3ccccc3)cc2)nc2sc3c(c2c1=O)CCC(C)C3 (stereo not drawn) | / | / | -9.0 | / | / | /
Cc1ccc(C2c3cccn3CCN2S(=O)(=O)N(C)C)cc1 (stereo not drawn) | / | / | -2.0 | / | / | /
Nc1nc2ccc(C(=O)NCCO)cc2s1 | / | / | 81.0* | / | / | /
Oc1ccccc1-c1cc(-c2cccc(F)c2)n[nH]1 | 7.6 | 193.0* | -7.4 | -79.1 | -2.5 | -3.3
O=C(O)c1ccc(CN2C(=O)c3cccc4c([N+](=O)[O-])ccc(c34)C2=O)cc1 | 72.9* | -1.6 | 3.2 | -8.4 | -8.1 | /
Oc1ccccc1/C=N/Nc1nccnc1Cl | 30.9 | 0.8 | / | 27.1 | 4.1 | 4.7
Cn1cc(S(=O)(=O)Nc2ccc3c(c2)C(=O)NCC3)cn1 | / | / | 1.0 | / | / | /
COc1ccc2[nH]c(=O)c(CN(Cc3cccnc3)C(=O)Nc3ccccc3)cc2c1 | 6.0 | 287.8* | -4.2 | -7.5 | 9.7 | 1.1
Clc1ccc(C2=NCCN2)cc1 | 8.5 | 221.0* | -2.0 | -8.0 | -8.4 | -8.8
CCN(CC)c1ccc(/C=N/NC(=O)c2c(Cl)cnn2C)c(O)c1 | 45.5 | 546.1* | / | 12.0 | -2.8 | 16.2
Cc1ccc(OCc2nc(C#N)c(N3CCC(C(N)=O)CC3)o2)cc1 | / | / | 56.3* | / | / | /
CCOc1ccccc1NC(=O)CSc1ccc(-c2ccccn2)nn1 | / | / | 115.5* | / | / | /
O=C(CSc1nccn(-c2ccc(F)c(F)c2)c1=O)Nc1ccccc1C(F)(F)F | / | / | 5.0 | / | / | /
CC1C/C(=C/c2ccncc2)C(=O)/C(=C/c2ccncc2)C1 (stereo not drawn) | 54.1* | 50.5* | -4.4 | 17.4 | 13.1 | 7.2
O=C(NC(C(=O)NN=Cc1cc([N+](=O)[O-])ccc1O)c1n[nH]c(=O)c2ccccc12)c1ccccc1 (stereo not drawn) | / | / | 9.7 | / | / | /
O=C1CCCN1c1ccc(S(=O)(=O)NCCOc2ccccc2)cc1 | 5.7 | -1.1 | -10.3 | -1.9 | -12.9 | 2.2
Cc1cc(Nc2ccccc2)c2c([N+](=O)[O-])ccc(C)c2n1 | -1.1 | -1.0 | 60.4* | -13.0 | -12.6 | -4.0
Clc1ccccc1Nc1nnc(-c2ccncc2)s1 | 85.1* | -1.8 | -3.8 | -13.0 | -4.8 | -8.4
Cc1cc(C)n(-c2cc(NC(=O)c3ncccn3)ncn2)n1 | / | / | 19.0 | / | / | /
CCCC(=O)NC(c1ccccc1OC)c1ccc2cccnc2c1O (stereo not drawn) | 18.4 | 374.0* | 1.0 | 30.1 | 1.4 | /
SMILES | BJeLR lethal | PfHsp40 rescue | SSB-PriA inh | PrP UTR inh | Yp Topo-I inh | PrPC surface inh
CC(C)CN(C1CCS(=O)(=O)C1)S(=O)(=O)c1ccc(Cl)c([N+](=O)[O-])c1 (stereo not drawn) | / | / | 41.0* | / | / | /
CCOC(=O)C1=C(C)NC2=C(C(=O)c3ccccc32)C1c1cccc2ccccc12 (stereo not drawn) | -13.2 | 1.2 | -0.8 | -5.4 | 3.5 | -6.9
OCCCNC(=S)Nc1ccc2nc(-c3ccccc3)c(-c3ccccc3)nc2c1 | / | / | 45.5 | / | / | /
O=C(CCc1ccc(C(F)(F)F)cc1)N1CCC2(CC1)OCCS2 | / | / | -7.0 | / | / | /
CN(Cc1ccco1)Cc1ccc(O)c2ncccc12 | / | 0.8 | -5.5 | -14.7 | -0.7 | /
Cc1cc2oc(C(=O)N(Cc3ccc(N(C)C)cc3)CC3CCCO3)c(C)c2cc1C (stereo not drawn) | 4.9 | 4.8 | 49.6* | -12.8 | 38.1 | -5.1
